# Source: PubChem BioAssay
# Vaccinia Venus – inhibitors of vaccinia virus (Venus reporter); Vaccinia virus Venus reporter expression, fluorescence; Potency, µM (titrated, usually from 36.5 µM), without a hit: at the highest dose activity change, negative = inhibition, most hits filed as inhibitors; hit rate 0.46% among 330,000; calls by dose curve; tested in A549 cells; note: potency is the fitted concentration of half-maximal effect; nearly all actives have a fitted effect of over 30% in size
# HCMV antiviral – human cytomegalovirus inhibition; AID 1259415; HFF cells, HCMV-luciferase reporter, 72 h; stronger effect = lower value; hit rate 4.5% among 410,000; activity change, negative = inhibition, % at 57.5 µM; in the data active = activity change below about -60%; inconclusive = no clear call, values can overlap the other calls; inactive = above about -39%
#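 Inhibition of viral replication was scored as loss of reporter luminescence in HFFs infected with HCMV-luciferase (MOI 1 PFU/cell) for 72 h; compounds tested at 2 doses, normalized to buffer and Salinomycin controls.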
# FMDV antiviral – antivirals against foot and mouth disease virus; FMDV antiviral cell-based qHTS; Potency, µM (titrated, usually from 57.9 µM), for the others: at the top dose activity change, negative = inhibition, hits mostly inhibitors; hit rate 1.2% among 410,000; AID 1159524; calls by dose curve; tested in HEK293T cells; note: read-out not given here; potency is the fitted concentration of half-maximal effect; nearly all actives have a fitted effect of over 45% in size
# VACV mCherry inh – inhibitors of vaccinia virus infection (mCherry reporter signal); Vaccinia virus mCherry reporter infection, fluorescence; Potency, µM (top dose mostly 36.5 µM), inactives show at the highest dose activity change, negative = inhibition, usual class: inhibitors; hit rate 0.63% among 310,000; calls by dose curve; tested in A549 cells; note: potency is the fitted concentration of half-maximal effect; nearly all actives have a fitted effect of over 35% in size
# Marburg entry inh – Marburg virus entry inhibition; Marburg virus pseudotyped entry inhibition, cell reporter; Potency, µM (doses to about 37.8 µM), without a hit: at the highest dose activity change, negative = inhibition, usual class: inhibitors; AID 540276; hit rate 1.8% among 300,000; calls by dose curve; tested in HEK293 cells; note: potency is the fitted concentration of half-maximal effect
# LASV entry inh – blocks Lassa virus binding to or entry into cells; Lassa virus pseudotype entry inhibition, cell reporter; Potency, µM (top dose mostly 37.9 µM), for the others: top-dose activity change, negative = inhibition, usual class: inhibitors; hit rate 1.2% among 300,000; AID 540256; calls by dose curve; tested in HEK293 cells; note: potency is the fitted concentration of half-maximal effect; nearly all actives have a fitted effect of over 50% in size
# The depositor's hits bear a star; i = inactive; ? = inconclusive; · = no result given; + = active, no number; ! = not active in a repeat; [ ] = another dose, or the depositor's remark. Rows were chosen to be rich in hits. Some 6.5% of all compounds tested hit in one or more screens of this group. % is set by controls: 0 for no effect and ±100 for the full control effect.
SMILES,Vaccinia Venus,HCMV antiviral,FMDV antiviral,VACV mCherry inh,Marburg entry inh,LASV entry inh
S=C(NCc1ccco1)N/N=C/c1ccc(Cl)cc1,-19%,0,4%,?,-10%,4.6µM*
COc1ccc(Cl)cc1NC(=O)CSc1cn(CC(=O)N2CCCCC2)c2ccccc12,-22%,-72*,?,-2%,·,-22%[46.1 µM]
c1ccc(C(NCCNC(c2ccccc2)c2ccccc2)c2ccccc2)cc1,·,-7,-17%,·,8.2µM*,?
COc1ccc(CN2CCN(S(=O)(=O)c3ccc(NC(C)=O)cc3)CC2)cc1OC,-28%,?,·,-11%,0%,?
COc1ccc(C(=O)Cn2c(C(C)=O)nc3ccccc32)cc1,-21%,-64*,5%,i,?,?
CC(Oc1ccccc1)C(=O)Nc1nc(-c2ccncc2)cs1 (centres undefined),·,-19,-1%,·,·,·
CCCCC(=O)OCc1nc(N)nc(Nc2ccccc2C)n1,-18%,0,0%,-1%,-25%,?
N.N.O=C(O)C1(C(=O)O)CCC1.[Pt+2],·,·,·,·,-5%,0%
CCN(CC)S(=O)(=O)c1cc(NC(=O)c2ccc(-n3cncn3)c([N+](=O)[O-])c2)ccc1C,?,-84*,13µM*,-19%,?,?
Cc1ccccc1Cn1ccc(NC(=O)CCSc2nc(-c3ccco3)cc(C(F)(F)F)n2)n1,8%,7,0%,·,1.1µM*!,-27%
O=C(NC1CCCCC1)C(c1cccnc1)N(C(=O)CCl)c1ccc(F)cc1 (centres undefined),?,-99*,?,7.9µM*,?,?
Cc1[nH]c2c(C(F)(F)F)cccc2c1CCN,-9%,51,-19%,·,?,-6%
Cc1ccc(-c2cc(C(F)F)nc(S(C)(=O)=O)n2)cc1,-4%,-7,32µM*,-1%,?,?
COc1ccc(-n2cccc2/C=C2/NC(=O)N(c3cccc(Cl)c3)C2=O)cc1,-12%,41,5%,-23%,10%,6%
CCOC(=O)C1CCN(Cc2c(F)cccc2Cl)CC1,-8%,42,8%,0%,-5%,?
COC(=O)CCCn1c(-c2ccc(C)cc2)c(C)n2c3c(=O)n(C)c(=O)n(C)c3nc12,1%,-14,?,-8%,1%[46.1 µM],?
O=C(Nc1cccnc1)Nc1cc(Cl)cc(Cl)c1,?,-61*,?,-27%,-15%,1%
O=C(COCc1cc(-c2cccs2)on1)N1CCN(c2ccccc2)CC1,-16%,-5,-23%,i,·,-2%[46.1 µM]
Cc1ccccc1NC(=O)/C=C/c1cccs1,-11%,1,45%,i,?,-3%
NC(N)=N/N=C/c1ccc(OS(=O)(=O)c2ccccc2)cc1,·,-82*,-24%,·,·,·
COc1cc(C2Nc3ccccc3C(=O)N2c2ccc3c(c2)OCCO3)ccc1OCC(C)C (centres undefined),-25%,4,-11%,-6%[1.46 µM],?,?
c1ccc(-c2[nH]ncc2-c2ccnc(-c3ccc(OCCN4CCOCC4)cc3)c2)nc1,·,·,·,·,·,6%
COc1ccc(C(=O)NC(=S)NNC(=O)c2cnccn2)cc1,-14%,-85*,8%,-15%,?,-40%
C[C@]12c3[nH]c4ccccc4c3CCN1C(=O)C(CC(=O)NCC13CC4CC(CC(C4)C1)C3)C[C@@H]2C(=O)N1CCCCC1 (some centres undefined),-29%,-76*,-22%,?,·,·
COCC(=O)Nc1cc(C(=O)N2CCOc3ccccc3C2)cc2nc(-c3cccnc3)n(C)c12,5%,·,7%,-3%,·,·
SMILES,Vaccinia Venus,HCMV antiviral,FMDV antiviral,VACV mCherry inh,Marburg entry inh,LASV entry inh
CCNC(=S)N/N=C/c1cccc(/C=N/NC(=S)NCC)c1,9%,-37,-7%,16%,-14%[46.1 µM],6%
O=C(NCc1ccc(F)cc1)c1ccc(S(=O)(=O)N2CCCC2)cc1,-7%,-8,-6%,i,·,·
CCN1CCN(CCCNC(=O)c2ccc3c(Cl)c4c(nc3c2)CCCC4)CC1,13µM*,-83*,-17%,?,?,?
CCCCSC(=S)NC1CCS(=O)(=O)C1 (centres undefined),-25%,-84*,-27%,?,?,4%
O=C(Nc1nc(-c2ccccn2)cs1)c1ccc(Cl)s1,?,-96*,-8%,3.2µM*,·,·
O=C(Nc1ccc2oc(-c3cccc(Cl)c3Cl)nc2c1)c1cccc(Br)c1,?,-74*,-5%,?,·,-8%[46.1 µM]
CN(C)c1ccc(C(C[N+](=O)[O-])c2c(N)n(C)c(=O)n(C)c2=O)c(F)c1C#N (centres undefined),·,·,35µM*,·,·,·
Cc1cc(C)c(S(=O)(=O)N[C@H]2CC[C@@]34CCCN3C(=O)CCC[C@H]4[C@H]2Cc2ccccc2)c(C)c1,·,-22,·,·,·,·
COc1ccc2nc(N3CCN(C(=O)C4COc5ccccc5O4)CC3)sc2c1 (centres undefined),-14%,28,-28%,i,?,15%
CNC(=O)c1c(O)c2cccc3c2n(c1=O)CCC3,-10%,-98*,-10%,-20%,3%,?
COc1ccccc1N=c1oc2cc(O)ccc2cc1C(N)=O,?,-36,30%,-25%,-28%,-28%
N[C@@H](Cc1ccc(O)c(O)c1)C(=O)O,-11%,?,14%,-12%,16µM*!,?
CCOc1ccc(C(=O)Nc2cccc(-c3nc4cccnc4s3)c2C)cc1OCC,-15%,10,-27%,-28%,-27%[46.1 µM],-20%[46.1 µM]
CCOc1ccc(C(=O)c2cn(Cc3ccc(OC)cc3)c3cc(OC)c(OC)cc3c2=O)cc1,-10%,6,-14%,-20%,?,?
COc1ccc(N/C=C/c2nc(SC)nnc2C)cc1,-2%,-86*,-16%,-13%,?,-21%[46.1 µM]
O=C(c1cc(-c2cccc(Cl)c2)on1)N1CCCCC1,-8%,72,42%,-5%,?,2%[46.1 µM]
Cc1ccc(-c2nnc(Nc3ccc(C(N)=O)cc3)c3ccccc23)cc1S(=O)(=O)N1CCCCC1,-16%,-33,-20%,-14%,·,?
COc1cccc(CNc2nc3cc(-c4ccc(C)cc4)sc3c(=O)n2C)c1OC,-23%,2,5%,-13%,·,·
O=C(CN1CCCCCC1)Nc1cc(C(F)(F)F)ccc1Cl,-7%,?,-18%,-11%,-5%,-6%
Cc1ccc(C)c(NC(=O)CN2C(=O)c3cccnc3Oc3ccc(C)cc32)c1,-11%,0,-8%,-19%,·,-6%[46.1 µM]
Cc1cc(/C=N/n2cnnc2)c(C)n1-c1ccc(OCc2ccc(F)cc2)cc1,-25%,-86*,·,-29%,?,?
